Assay results reported in PubChem BioAssay (NCATS).
Inconclusive results are not listed. Active and inactive are the calls of the source. Unless noted, the call rests on the fitted dose curve; in most records, active means well fitted curve in the direction sought with a large enough effect; inconclusive means small, poorly fitted or top-dose-only effect, or another doubt; inactive means no such curve, though single readings can be large; an effect the other way counts as inactive or inconclusive.

What was measured:
[1] = target: Lysosomal acid glucosylceramidase (Homo sapiens) (UniProt P04062); test: Glucocerebrosidase-p2 (AID 348; in the data active means potency below about 10 µM; further: potency means the concentration at half of the fitted maximal effect); settings: purified GBA, blue fluorogenic substrate, 40 min
Sequence of Lysosomal acid glucosylceramidase (Homo sapiens) (P04062 whole entry, looked up): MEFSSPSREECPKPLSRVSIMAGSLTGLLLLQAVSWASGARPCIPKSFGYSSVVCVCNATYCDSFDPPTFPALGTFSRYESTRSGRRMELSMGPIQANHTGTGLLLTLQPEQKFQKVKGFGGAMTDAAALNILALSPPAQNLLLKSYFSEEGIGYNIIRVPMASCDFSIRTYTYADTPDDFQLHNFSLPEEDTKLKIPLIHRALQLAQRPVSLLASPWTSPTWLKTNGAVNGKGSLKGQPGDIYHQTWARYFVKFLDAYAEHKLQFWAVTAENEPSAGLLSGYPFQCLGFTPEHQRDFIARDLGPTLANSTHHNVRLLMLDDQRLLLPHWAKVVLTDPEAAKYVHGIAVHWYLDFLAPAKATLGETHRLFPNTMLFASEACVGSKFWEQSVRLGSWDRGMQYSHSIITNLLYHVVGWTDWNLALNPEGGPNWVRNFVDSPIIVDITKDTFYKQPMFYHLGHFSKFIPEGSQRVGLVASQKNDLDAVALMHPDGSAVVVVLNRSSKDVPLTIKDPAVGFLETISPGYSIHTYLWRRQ
In short: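 Compounds titrated from 0.6 nM upwards against 0.2 nM enzyme in pH 5.9 citric acid/KH2PO4, taurocholate, tween-20; blue fluorogenic substrate 80 uM, 40 min room temperature, stopped and read Ex 365/Em 440 for AC50.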

[2] = AP1 Signaling Pathway (AID 357; active means well fitted curve in either direction with a large enough effect, not every such curve was filed as active;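 further: ME-180 reporter cells stimulated with EGF at its EC50 level; on the % scale 0 is the no-effect control and ±100 the full control effect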); settings: ME-180 AP-1-bla reporter, EGF-induced, beta-lactamase ratio, 5 h; at 7.69 µM (top of the series) unless noted
In short: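 Beta-lactamase reporter under AP-1 response element, ME-180 background. Stimulus: EC50 EGF. Compound exposure 5 h, 37 °C. Detection: CCF4, 2.5 h RT, 460/530 nm. Values: AC50 from titration.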

[3] = NFAT Signaling Pathway (AID 444; active means well fitted curve in either direction with a large enough effect, not every such curve was filed as active;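 further: carbachol stimulus at about its EC50 of 1 µM final; on the % scale 0 is the no-effect control and ±100 the full control effect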); settings: Jurkat NFAT-bla M1, carbachol, beta-lactamase ratio, 5 h; at 7.69 µM (top of the series) unless noted
In short: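 Jurkat cells with NFAT-driven β-lactamase reporter and co-expressed M1 receptor, stimulated with carbachol (final 1 uM, ~EC50), compound titration, 5 h at 37 °C. CCF4 loaded 1 h at RT; 460/530 nm ratio gave %activity and AC50.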

[4] = Stat Signaling Pathway (AID 446; active means well fitted curve in either direction with a large enough effect, not every such curve was filed as active;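 further: ME-180 cervical cancer cells given 40 pM IL-6 alongside compound; SIE-controlled beta-lactamase reporter measured as 460/530 nm FRET emission ratio; on the % scale 0 is the no-effect control and ±100 the full control effect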); settings: ME-180 SIE beta-lactamase reporter, IL-6 stimulated, 5 h; series mostly up to 7.69 µM
In short: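 ME-180 cells carrying a SIE-driven beta-lactamase reporter are stimulated with 40 pM IL-6 for 5 h at 37C in the presence of compound. The 460/530 nm FRET substrate ratio is read after 2.5 h at RT. Data are normalised to 300 pM IL-6 and to 125 nM JAK inhibitor controls.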

[5] = target: Glucocorticoid receptor (Homo sapiens) (UniProt P04150); test: GR-EFC Redistribution (AID 451; calls by dose curve; further: potency means the concentration at half of the fitted maximal effect); settings: CHO-K1 GR-EFC translocation, beta-gal luminescence, 2 h
Sequence of Glucocorticoid receptor (Homo sapiens) (P04150 whole entry, looked up, the tested form may be a part): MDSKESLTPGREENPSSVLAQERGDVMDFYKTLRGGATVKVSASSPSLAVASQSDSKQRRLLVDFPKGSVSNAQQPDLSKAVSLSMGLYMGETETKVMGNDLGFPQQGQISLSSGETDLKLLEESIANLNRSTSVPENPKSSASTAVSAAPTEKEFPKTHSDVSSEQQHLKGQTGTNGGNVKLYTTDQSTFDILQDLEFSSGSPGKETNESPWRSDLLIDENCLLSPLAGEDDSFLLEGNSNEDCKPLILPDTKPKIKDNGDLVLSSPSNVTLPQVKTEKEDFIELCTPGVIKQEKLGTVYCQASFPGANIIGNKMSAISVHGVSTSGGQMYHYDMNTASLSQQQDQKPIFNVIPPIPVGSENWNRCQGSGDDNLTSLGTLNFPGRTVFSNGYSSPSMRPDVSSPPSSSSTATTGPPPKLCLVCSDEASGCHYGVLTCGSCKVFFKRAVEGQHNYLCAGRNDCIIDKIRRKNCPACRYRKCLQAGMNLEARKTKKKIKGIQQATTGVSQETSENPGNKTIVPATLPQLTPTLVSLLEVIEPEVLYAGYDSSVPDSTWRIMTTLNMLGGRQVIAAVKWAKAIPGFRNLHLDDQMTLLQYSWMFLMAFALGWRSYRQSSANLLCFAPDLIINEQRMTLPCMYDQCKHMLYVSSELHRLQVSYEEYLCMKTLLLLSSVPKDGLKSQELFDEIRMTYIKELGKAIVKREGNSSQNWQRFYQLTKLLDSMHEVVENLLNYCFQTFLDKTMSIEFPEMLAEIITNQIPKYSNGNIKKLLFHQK
In short: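 CHO-K1 cells expressing nuclear EA and GR-ED fragments of b-gal; compounds titrated up to 46 uM final, 2 h at 37 C. GR nuclear translocation read as complemented b-gal luminescence after 1 h RT detection.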

[6] = target: Mitogen-activated protein kinase 10 (Mus musculus) (UniProt Q61831); test: JNK3 AlphaScreen Assay (AID 530; active means well fitted curve in either direction with a large enough effect, not every such curve was filed as active;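 further: kinase came from lysate of stimulated human HepG2 cells; signal reports phosphorylation of biotinylated GST-cJun 1-79 at Ser73 with 10 µM ATP; on the % scale 0 is the no-effect control and ±100 the full control effect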); settings: JNK3 lysate, c-Jun phosphorylation; series mostly up to 57.1 µM
In short: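 Pre-activated (IL-1β/TNFα) JNK3 in HepG2 lysates phosphorylates biotin-GST-cJun(1-79), 10 uM ATP; anti-phospho-cJun(Ser73) AlphaScreen read at room temperature, pH 7.6 Tris buffer. Compounds pre-incubated 15 min as titrations.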

[7] = target: 3',5'-cyclic-AMP phosphodiesterase 4B (Homo sapiens) (UniProt Q07343); test: qHTS Assay for Inhibitors of PDE-IV (AID 607; active means well fitted activation curve with a large enough effect in the main read-out, with a control signal flat, not every such curve was filed as active; further: % of control where 0% means no effect); settings: HEK293 ACTOne CNG channel cells, membrane potential fluorescence; series mostly up to 22.9 µM
In short: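 HEK293 ACTOne cells with CNG channel (1000/well), endogenous PDE4; membrane potential dye, compounds up to 22.9 uM final. Fluorescence Ex 535/Em 590; RO 20-1724 (100 uM final) as reference.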

[8] = target: Dual specificity protein kinase CLK4 (Homo sapiens) (UniProt Q9HAZ1); test: qHTS Assay for Inhibitors of CDC-like Kinase 4 (ADP-FP Assay) (AID 1795); settings: Transcreener ADP fluorescence polarization; series mostly up to 50 µM; further: nearly all actives have a fitted effect of over 60% in size; further: potency means the concentration at half of the fitted maximal effect
Sequence of Dual specificity protein kinase CLK4 (Homo sapiens) (Q9HAZ1 whole entry, looked up): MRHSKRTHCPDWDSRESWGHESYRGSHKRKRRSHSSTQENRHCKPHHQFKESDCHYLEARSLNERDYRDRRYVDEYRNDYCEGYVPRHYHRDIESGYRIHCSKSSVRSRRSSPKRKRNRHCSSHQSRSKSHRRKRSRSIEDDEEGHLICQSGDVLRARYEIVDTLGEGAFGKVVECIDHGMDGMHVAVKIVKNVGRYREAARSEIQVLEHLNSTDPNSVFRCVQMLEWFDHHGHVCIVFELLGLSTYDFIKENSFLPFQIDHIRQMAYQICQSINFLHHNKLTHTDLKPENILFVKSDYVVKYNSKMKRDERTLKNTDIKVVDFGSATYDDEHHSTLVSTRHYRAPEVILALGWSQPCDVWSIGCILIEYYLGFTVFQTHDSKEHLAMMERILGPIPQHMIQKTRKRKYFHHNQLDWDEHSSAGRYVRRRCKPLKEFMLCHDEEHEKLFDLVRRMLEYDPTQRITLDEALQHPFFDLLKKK
In short: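 Kinase activity was measured as ADP production using Transcreener orange tracer (4 nM) and ADP antibody (1 ug/mL) fluorescence polarization, with ADP calculated from a calibration curve. The 1 h reaction contained 6.25 nM Clk4, 1 uM ATP and 100 uM RS peptide at pH 7.5 with Mg2+.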

[9] = HepG2 viability counterscreen (readout 2: ATP content) against the NCATS DSHEA and TCM libraries (AID 1794840); settings: ATP content luminescence; series mostly up to 27.3 µM;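 further: HepG2 cells exposed to substances for about 24 h; 0% is about no effect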
In short: (§1)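 Readout 1: cellular protease activity, GF-AFC substrate (25 uM final, 30 min, fluorescence 380/510 nm). Readout 2: ATP content by CellTiter-Glo luminescence after 30 min at RT. Both follow ~24 h exposure of HepG2 cells (1,000/well) to substances.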

[10] = target: Cytochrome P450 3A4 (Homo sapiens) (UniProt P08684); test: qHTS for inhibitors of CYP3A4 against the NCATS DSHEA and TCM libraries (AID 1919971); settings: recombinant CYP3A4 enzyme activity, luminescence qHTS; series mostly up to 34.1 µM;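 further: on the % scale 0 is the no-effect control and ±100 the full control effect; inhibition lowers luminescence from luciferin made by CYP3A4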
Sequence of Cytochrome P450 3A4 (Homo sapiens) (P08684 whole entry, looked up, canonical isoform): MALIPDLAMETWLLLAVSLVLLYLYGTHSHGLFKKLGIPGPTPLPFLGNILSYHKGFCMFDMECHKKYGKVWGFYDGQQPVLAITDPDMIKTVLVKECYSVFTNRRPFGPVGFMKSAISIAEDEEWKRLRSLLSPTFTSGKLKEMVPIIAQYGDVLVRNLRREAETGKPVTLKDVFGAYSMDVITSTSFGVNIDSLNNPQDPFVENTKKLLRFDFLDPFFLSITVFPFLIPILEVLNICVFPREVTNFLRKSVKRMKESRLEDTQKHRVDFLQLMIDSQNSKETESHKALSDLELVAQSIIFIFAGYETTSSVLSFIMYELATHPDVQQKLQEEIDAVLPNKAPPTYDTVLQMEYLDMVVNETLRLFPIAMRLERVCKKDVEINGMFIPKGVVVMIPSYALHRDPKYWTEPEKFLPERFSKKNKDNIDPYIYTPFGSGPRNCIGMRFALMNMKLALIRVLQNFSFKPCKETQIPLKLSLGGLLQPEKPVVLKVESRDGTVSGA
In short: (§2)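 Read-out is luminescence after P450-Glo detection (30 min, RT). Before that: 15 min compound–enzyme preincubation, then 30-45 min reaction with 1x NADPH regeneration solution, substrate concentration isoform-specific.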

[11] = target: Cytochrome P450 2D6 (Homo sapiens) (UniProt P10635); test: qHTS for inhibitors of CYP2D6 against the NCATS DSHEA and TCM libraries (AID 1919972); settings: CYP2D6 enzymatic inhibition, luminescence qHTS; series mostly up to 34.1 µM; further: on the % scale 0 is the no-effect control and ±100 the full control effect
Sequence of Cytochrome P450 2D6 (Homo sapiens) (P10635 whole entry, looked up): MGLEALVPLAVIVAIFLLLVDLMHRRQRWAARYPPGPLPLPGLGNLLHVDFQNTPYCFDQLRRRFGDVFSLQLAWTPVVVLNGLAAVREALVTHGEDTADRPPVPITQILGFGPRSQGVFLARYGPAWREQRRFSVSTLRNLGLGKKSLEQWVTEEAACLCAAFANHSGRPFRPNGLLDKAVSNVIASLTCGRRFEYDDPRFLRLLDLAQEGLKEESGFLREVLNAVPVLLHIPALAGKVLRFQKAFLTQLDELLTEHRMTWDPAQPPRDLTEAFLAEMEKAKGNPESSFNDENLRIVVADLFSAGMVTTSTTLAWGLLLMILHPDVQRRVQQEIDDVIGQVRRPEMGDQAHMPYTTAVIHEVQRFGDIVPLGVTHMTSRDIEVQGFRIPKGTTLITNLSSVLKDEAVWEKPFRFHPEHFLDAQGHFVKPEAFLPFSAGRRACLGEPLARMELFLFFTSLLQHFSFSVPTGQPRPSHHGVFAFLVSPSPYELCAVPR
In short: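 Luminescent P450-Glo read-out of CYP2D6 turnover of a luciferin substrate after NADPH-driven reaction of 30-45 min at room temperature. Compounds were first preincubated 15 min with enzyme at titrated concentrations; quinidine was the intraplate control.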

[12] = target: Cytochrome P450 2C9 (Homo sapiens) (UniProt P11712); test: qHTS for inhibitors of CYP2C9 against the NCATS DSHEA and TCM libraries (AID 1919973); settings: recombinant CYP2C9 enzyme activity, luminescence; series mostly up to 34.1 µM
Sequence of Cytochrome P450 2C9 (Homo sapiens) (P11712 whole entry, looked up): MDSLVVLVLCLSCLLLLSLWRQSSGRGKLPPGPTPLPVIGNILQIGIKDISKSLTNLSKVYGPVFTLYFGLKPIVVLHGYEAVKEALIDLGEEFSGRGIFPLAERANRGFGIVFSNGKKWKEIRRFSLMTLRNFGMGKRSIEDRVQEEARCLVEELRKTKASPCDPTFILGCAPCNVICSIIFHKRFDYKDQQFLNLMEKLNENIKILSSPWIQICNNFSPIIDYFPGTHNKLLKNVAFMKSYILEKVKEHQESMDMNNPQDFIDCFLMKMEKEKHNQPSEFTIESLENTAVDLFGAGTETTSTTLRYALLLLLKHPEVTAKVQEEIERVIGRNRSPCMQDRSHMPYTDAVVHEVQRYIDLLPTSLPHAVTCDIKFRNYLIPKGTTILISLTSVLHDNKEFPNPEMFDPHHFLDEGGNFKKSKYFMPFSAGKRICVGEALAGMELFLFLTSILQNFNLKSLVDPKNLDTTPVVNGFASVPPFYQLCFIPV
In short: as §2

[13] = KB-3-1 P-gp reporter qHTS against the NCATS DSHEA and TCM libraries (AID 1919975); settings: KB-3-1 parental cells, CellTiter-Glo luminescence viability, 72 h; series mostly up to 26.1 µM; further: 0% is about no effect
In short: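 Cell viability by CellTiter-Glo luminescence following ~72 h compound exposure (concentration-response). Uses parental, non-P-gp-overexpressing KB-3-1 line, 500 cells/well in DMEM/10% FBS, attached ~4 h before dosing.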

[14] = target: Cytochrome P450 1A2 (Homo sapiens) (UniProt P05177); test: qHTS for inhibitors of CYPIA2 against the NCATS DSHEA and TCM libraries (AID 1919976); settings: recombinant CYP1A2 enzyme activity, luminescence; series mostly up to 37 µM
Sequence of Cytochrome P450 1A2 (Homo sapiens) (P05177 whole entry, looked up): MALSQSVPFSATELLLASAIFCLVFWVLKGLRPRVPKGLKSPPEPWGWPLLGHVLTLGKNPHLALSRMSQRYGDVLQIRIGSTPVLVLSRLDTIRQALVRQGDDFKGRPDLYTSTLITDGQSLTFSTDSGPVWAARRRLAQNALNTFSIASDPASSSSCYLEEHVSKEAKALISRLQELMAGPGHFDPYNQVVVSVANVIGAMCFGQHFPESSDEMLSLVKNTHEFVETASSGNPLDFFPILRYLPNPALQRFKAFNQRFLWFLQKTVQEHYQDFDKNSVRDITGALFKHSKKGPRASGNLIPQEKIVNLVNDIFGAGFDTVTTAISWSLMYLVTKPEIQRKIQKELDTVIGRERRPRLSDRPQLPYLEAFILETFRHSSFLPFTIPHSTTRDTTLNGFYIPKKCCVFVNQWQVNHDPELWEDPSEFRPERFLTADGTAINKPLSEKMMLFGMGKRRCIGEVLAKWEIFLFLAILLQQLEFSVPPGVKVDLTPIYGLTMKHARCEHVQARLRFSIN
In short: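 CYP1A2 + luciferin substrate, 100 mM KPO4-type buffer; cmpd 15 min RT; 1x NADPH regen, 30-45 min RT dark; detection reagent 30 min RT; luminescence. Minus-enzyme wells as background; furafylline intraplate control.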

[15] = qHTS Counterscreen for compound interference against the NCATS DSHEA and TCM libraries (AID 1919978); settings: firefly luciferase detection reagent interference, luminescence;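 further: compounds preincubated with 1 µM D-luciferin or buffer before detection reagent; % of control where 0% means no effect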
In short: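 With 1 uM D-luciferin or phosphate buffer only, compounds at final 19.5 nM–39.8 uM were incubated for 15 min at room temperature. Luciferase detection reagent was then added, and luminescence was measured after a further 30 min at room temperature.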

[16] = Dual reporter qHTS for agonist of Pregnane X Receptor (hPXR) against the NCATS DSHEA and TCM libraries: Fluorescence readout (AID 1920058); settings: PXR dual reporter cells; series mostly up to 40 µM; further: 0% is about no effect
In short: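 HepG2 hPXR-Luc, 2000 cells/well, 5 h attach; cpds ~24 h, 37 °C/5% CO2; CellTiter-Fluor 1 h; fluor. Ex/Em 405/540 nm = viability.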

[17] = target: Nuclear receptor subfamily 1 group I member 2 (Homo sapiens) (UniProt O75469); test: Dual reporter qHTS for agonist of Pregnane X Receptor (hPXR) against the NCATS DSHEA and TCM libraries: Luminescence readout (AID 1920059); settings: hPXR dual reporter cells, luciferase luminescence agonist; series mostly up to 40 µM; further: 0% is about no effect
Sequence of Nuclear receptor subfamily 1 group I member 2 (Homo sapiens) (O75469 whole entry, looked up): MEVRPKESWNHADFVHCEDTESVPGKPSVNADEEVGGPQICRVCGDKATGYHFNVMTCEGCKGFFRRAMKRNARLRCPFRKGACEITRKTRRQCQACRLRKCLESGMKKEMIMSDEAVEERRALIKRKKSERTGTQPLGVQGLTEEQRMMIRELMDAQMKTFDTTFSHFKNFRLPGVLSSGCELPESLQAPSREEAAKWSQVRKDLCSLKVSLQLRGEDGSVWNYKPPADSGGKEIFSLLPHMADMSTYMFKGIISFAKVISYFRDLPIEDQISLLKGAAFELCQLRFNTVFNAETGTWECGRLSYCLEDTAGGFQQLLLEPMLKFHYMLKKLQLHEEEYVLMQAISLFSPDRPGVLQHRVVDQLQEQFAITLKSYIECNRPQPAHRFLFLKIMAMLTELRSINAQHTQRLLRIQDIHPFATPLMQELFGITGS
In short: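 hPXR-Luc HepG2 cells, 2000/well in 5% charcoal-stripped FBS medium, attached 5 h, then exposed 24 h at 37C to compounds. Viability by CellTiter-Fluor, then luciferase luminescence with ONE-Glo.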

[18] = target: Nuclear receptor subfamily 1 group I member 2 (Homo sapiens) (UniProt O75469); test: Dual reporter qHTS for antagonist of Pregnane X Receptor (hPXR) against the NCATS DSHEA and TCM libraries: Luminescence Readout (AID 1920060); settings: hPXR dual reporter cells, luciferase luminescence, antagonist mode; series mostly up to 40 µM;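 further: HepG2 cells carrying hPXR luciferase reporter stimulated with rifampicin at 2 µM; 0% is about no effect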
In short: (§3)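 hPXR-Luc HepG2 cells exposed 24 h at 37 C to compounds with 2 uM rifampicin in antagonist mode; luciferase luminescence measured by ONE-Glo, with CellTiter-Fluor viability read beforehand.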

[19] = Dual reporter qHTS for antagonist of Pregnane X Receptor (hPXR) against the NCATS DSHEA and TCM libraries: Fluorescence Readout (AID 1920061); settings: PXR dual reporter cells, antagonist mode; series mostly up to 40 µM; further: 0% is about no effect
In short: as §3

[20] = target: Cytochrome P450 1A2 (Homo sapiens) (UniProt P05177); test: p450-cyp1a2 (AID 410; calls by dose curve; further: potency means the concentration at half of the fitted maximal effect); settings: recombinant CYP1A2, luciferin-ME demethylation, luminescence; series mostly up to 57 µM
In short: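 Luminescent readout of luciferin formed from Luciferin-ME by human CYP1A2; data normalized against complete inhibition by 57 uM furafylline. Enzyme 20nM, substrate 100uM at Km, 100mM KPO4 buffer, 60 min reaction at room temperature.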

[21] = target: Ubiquitin carboxyl-terminal hydrolase 1 (Homo sapiens) (UniProt O94782); test: Inhibitors of USP1/UAF1: Pilot qHTS (AID 504865); settings: purified USP1/UAF1, Ub-rhodamine cleavage fluorescence; series mostly up to 54.9 µM;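 further: rhodamine fluorescence freed from ubiquitin-rhodamine substrate followed over time; top concentration of the series differs between compounds; on the % scale 0 is the no-effect control and ±100 the full control effect; nearly all actives have a fitted effect of over 35% in size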
In short: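 Deubiquitinase activity followed as kinetic rhodamine fluorescence release from 150 nM Ub-Rho. 1 nM USP1/UAF1 with compound, after 15 min room-temperature preincubation, in HEPES pH 7.8 buffer containing TCEP, EDTA, BSA and Tween-20.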

[22] = Viability counterscreen for antagonist of constitutive androstane receptor (CAR) against the NCATS DSHEA and TCM libraries (AID 1794837); settings: CAR reporter cell line viability counterscreen, qHTS; series mostly up to 40 µM;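 further: compound exposure lasted 24 h before viability reading; 0% is about no effect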
In short: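 Viability was measured by CellTiter-Fluor fluorescence (405/540 nm, 1 hr) in HepG2-CYP2B6-hCAR cells. Cells were co-treated 24 hr with 48 uM CITCO (final), antagonist mode, and test substances.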

[23] = Viability counterscreen for agonist of constitutive androstane receptor (CAR) against the NCATS DSHEA and TCM libraries (AID 1794838); settings: HepG2 cell viability counterscreen, CAR agonist assay, co-treated with 0.75 µM CAR antagonist; series mostly up to 40 µM; further: 0% is about no effect
In short: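 Cell viability, from CellTiter-Fluor fluorescence (405/540 nm), was scored after a 24 h, 37C exposure of HepG2 cells carrying CYP2B6 reporter and hCAR to test substances in presence of 0.75 uM PK11195.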

[24] = target: Nuclear receptor subfamily 1 group I member 3 (Homo sapiens) (UniProt Q14994); test: Primary qHTS for agonist of constitutive androstane receptor (CAR) against the NCATS DSHEA and TCM libraries (AID 1794839); settings: CAR agonist reporter cells, qHTS luminescence, CAR antagonist co-added at 0.75 µM; series mostly up to 40 µM;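 further: HepG2 cells expressing human CAR with a CYP2B6 reporter plus PK11195 antagonist; 0% is about no effect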
Sequence of Nuclear receptor subfamily 1 group I member 3 (Homo sapiens) (Q14994 whole entry, looked up): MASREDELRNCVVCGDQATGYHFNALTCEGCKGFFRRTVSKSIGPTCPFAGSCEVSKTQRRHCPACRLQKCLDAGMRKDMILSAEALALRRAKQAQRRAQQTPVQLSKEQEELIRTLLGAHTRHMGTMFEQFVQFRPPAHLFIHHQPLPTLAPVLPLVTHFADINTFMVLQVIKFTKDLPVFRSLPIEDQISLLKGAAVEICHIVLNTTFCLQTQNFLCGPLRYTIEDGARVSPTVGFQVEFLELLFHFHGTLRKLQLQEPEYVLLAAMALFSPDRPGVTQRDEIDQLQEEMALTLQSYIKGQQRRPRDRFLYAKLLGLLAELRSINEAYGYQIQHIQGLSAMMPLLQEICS
In short: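 Agonist mode in presence of hCAR antagonist PK11195 (0.75 µM final): test substances, 24 h, 37 °C, on HepG2-CYP2B6-hCAR cells. Same-well readouts: fluorescence viability, then ONE-Glo luminescence; CITCO as reference agonist.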

[25] = HepG2 viability counterscreen (readout 1: protease activity) against the NCATS DSHEA and TCM libraries (AID 1794841); settings: qHTS concentration series; series mostly up to 27.3 µM;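 further: cells exposed to compounds for about 24 h before the protease read; 0% is about no effect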
In short: as §1

[26] = target: Cytochrome P450 2C19 (Homo sapiens) (UniProt P33261); test: qHTS for inhibitors of CYP2C19 against the NCATS DSHEA and TCM libraries (AID 1919974); settings: CYP2C19 enzyme inhibition, luminescence qHTS; series mostly up to 34.1 µM
In short: as §2

CN(C)c1nc(-c2ccc3c(c2)OCO3)nc2ccccc12
inactive: Potency [1] > 11.4 µM | activity change, negative = inhibition [2] 9.5% | activity change, negative = inhibition [3] -16.9% | outcome [4] | Potency [5] > 46 µM | Potency [6] | Potency [7] | Potency [8]

C=C1CC[C@H]2C[C@@H]1C2(C)C
inactive: outcome [9] | Potency [10] | Potency [11] | Potency [12] | outcome [13] | Potency [14] | max response [15] 0.51% | outcome [16] | Potency [17] | outcome [18] | outcome [19]

CN(Cc1ccco1)c1nc(-c2cccnc2)nc2ccccc12
inactive: Potency [1] > 11.4 µM | outcome [4] | Potency [5] > 46 µM | Potency [6] | Potency [21]
active: Potency [20] 0.316 µM | Potency [8] 12.6 µM

CCCCCCCC/C=C/CCCCCCCCCC(=O)O
inactive: outcome [22] | outcome [23] | Potency [24] | outcome [9] | Potency [11] | outcome [13] | Potency [14] | max response [15] -1.3% | outcome [16] | Potency [17] | outcome [18]

O=C(/C=C/c1ccc(O)c(O)c1)OC1[C@H](O)CC(O)(C(=O)O)C[C@@H]1O (stereo not given in full)
inactive: outcome [22] | outcome [23] | Potency [24] | outcome [25] | Potency [10] | Potency [12] | Potency [26] | outcome [13] | Potency [14] | max response [15] -1.19% | outcome [16] | Potency [17] | outcome [18]
